Hits are enriched below; roughly 2.9% of the tested compounds scored in any of these assays.
BioA inh: blocks M. tuberculosis BioA enzyme activity | 360,000 tested, 0.096% active | inhibition, % at 9.99 µM | AID 602481 | purified M. tuberculosis BioA enzyme, plate reader; in the data active = inhibition above about 40%; inconclusive = no clear call, values can overlap the other calls
GDH-TPI inh: counter-screen for M. tuberculosis FBA inhibitors: GDH-TPI coupled enzymes; GDH-TPI coupled enzyme counterscreen, NADH absorbance; inhibition, % at 4.8 µM; 360,000 tested, 1.2% active; in the data active = inhibition above about 30%;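 note: 0% = DMSO wells and 100% = wells lacking the enzyme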
FadD28 FP inh: blocks FadD28 binding to the bisubstrate probe. fluorescence polarization. inhibition, % at 12.5 µM. 360,000 tested, 0.22% active; in the data active = inhibition above about 8.5%, passing the limit was not always enough; inconclusive = no clear call, values can overlap the other calls
FBA Mtb inh: inhibitors of M. tuberculosis fructose-bisphosphate aldolase; P9WQA3; purified M. tuberculosis FBA, fluorescence read-out; inhibition, % at 1 µM; 360,000 tested, 2.3% active; AID 588726; in the data active = inhibition above about 27%;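 note: 0% = vehicle and 100% = reference inhibitor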
Target sequence (P9WQA3 whole entry, looked up): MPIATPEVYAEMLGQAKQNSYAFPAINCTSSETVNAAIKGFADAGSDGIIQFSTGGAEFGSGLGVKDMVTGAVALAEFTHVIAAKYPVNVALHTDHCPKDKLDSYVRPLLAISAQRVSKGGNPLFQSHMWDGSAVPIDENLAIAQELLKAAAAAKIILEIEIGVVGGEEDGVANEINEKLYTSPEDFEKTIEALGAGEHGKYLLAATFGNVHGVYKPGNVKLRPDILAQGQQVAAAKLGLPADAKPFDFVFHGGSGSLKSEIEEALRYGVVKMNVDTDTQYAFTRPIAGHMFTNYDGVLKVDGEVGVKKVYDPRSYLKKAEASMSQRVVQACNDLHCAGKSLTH
Mtb hypoxia rep: inhibitors of hypoxia-regulated fluorescent reporter in Mycobacterium tuberculosis | 300,000 tested, 0.1% active | fluorescence inhibition, % (test concentration not listed) | M. tuberculosis hypoxia-regulated fluorescent reporter, fluorescence; in the data active = fluorescence inhibition mostly above about 23%, no sharp cut-off; inactive = mostly below about 17%
Active calls of the source: *; ? = inconclusive; · = no result given; + = active, no number.

SMILES | BioA inh | GDH-TPI inh | FadD28 FP inh | FBA Mtb inh | Mtb hypoxia rep
C=CCNC(=O)c1ccc(C(=O)c2ccccc2)cc1 | 1.6 | -10.2 | -1.3 | 0.6 | 1.9
CCOc1ccc(/C=C/C(O)=C2/C(=O)N(C)C3(C)CC2c2ccccc2O3)cc1OC (stereo not drawn) | -1.7 | 38.8* | -0.8 | 2.9 | 4.1
COc1ccc(C2C=CCN(C(=O)C3CCCC3)C(C)C(=O)N2Cc2ccc(F)cc2)cc1 (stereo not drawn) | · | · | · | · | 10.0
Cc1cc(C(=O)N/N=C/c2ccc[nH]2)no1 | -1.2 | 30.7* | 0.0 | -3.1 | ·
C[C@H]1CN([C@@H](C)CO)C(=O)c2cc(-c3cncnc3)cnc2O[C@@H]1CN(C)C(=O)c1ccccc1F | -1.1 | · | · | · | ·
CCOC(=O)C(=CNc1ccc(N2CCOCC2)cc1)C(=O)OCC | -0.3 | 63.3* | -1.9 | -2.9 | -3.0
CNc1ccc(-c2ccccc2OC)cn1 | -0.5 | 21.7 | -0.4 | 114.2* | ·
CC1(C)Cc2nc(NCCCO)c(C#N)cc2CO1 | 0.6 | 5.0 | -3.5 | 112.2* | -4.6
CCOC(=O)C1CCN(C(=O)Cn2cnc3sc(C)c(S(=O)(=O)N4CCCCC4)c3c2=O)CC1 | -2.0 | 5.0 | -2.3 | -1.9 | -6.9
Cc1cc(NC(=O)c2sc(Nc3cccc(C(F)(F)F)c3)nc2N)no1 | -0.1 | 33.4* | -1.2 | -1.0 | -2.7
CCN(CC)c1ccc(/C=N/N(c2ccccc2)c2ccccc2)c(O)c1 | -14.4 | 14.1 | -2.9 | -2.8 | ·
Cc1nc2c([nH]c3ccccc32)c(=O)n1N | -0.9 | 6.9 | -1.6 | 5.1 | 0.8
O=C(O)COc1ccccc1/C=N/NC(=O)c1cc(-c2ccc(F)cc2)nc2ccccc12 | 0.5 | 51.2* | -3.6 | 4.6 | ·
O=c1oc2ccc3ccccc3c2c2c1SC(C(F)(F)F)C2 (stereo not drawn) | -1.0 | 2.2 | -3.2 | 17.7 | ·
O=C(Nc1ccc(N2CCOCC2)cc1)C1CCN(S(=O)(=O)c2cccc(C(F)(F)F)c2)CC1 | -0.5 | 14.6 | -0.8 | 0.7 | ·
Cc1ccsc1/C=N/NC(=O)c1ccco1 | · | 33.3* | -0.5 | -1.4 | ·
CS(=O)(=O)Nc1ccc(C2=NN(S(C)(=O)=O)C(c3ccccc3)C2)cc1 (stereo not drawn) | 16.3 | 24.7 | -1.4 | 132.1* | 4.0
CCC(C)Sc1cccc(-c2nc3ccc(Cl)cn3c2NCc2ccccc2)c1 (stereo not drawn) | -1.4 | 17.6 | -2.9 | 23.2 | 8.4
CN(C)CCCNC(=O)C[C@H]1CC[C@@H]2[C@H](COc3ccc(NS(C)(=O)=O)cc3C(=O)N2C)O1 | -0.2 | · | · | · | ·
COc1cc(/C=N\Nc2nc3ccccc3[nH]2)cc(OC)c1OC | · | 35.6* | 1.0 | 1.8 | ·
COc1ccc(C(=O)ON=Cc2c(C(F)(F)F)nn(C)c2SCc2ccccc2Cl)cc1 | · | · | · | · | 5.8
COc1ccc(/C=C(\C#N)C(=O)NCc2ccccc2)cc1 | -0.8 | 40.0* | -0.8 | -2.3 | 4.3
N#Cc1nc(-c2cccs2)oc1NCc1ccccc1 | 1.2 | 22.2 | -1.1 | + | ·
CCCCCCCCNC(C)C(O)c1ccc(SC(C)C)cc1 (stereo not drawn) | 8.0 | -2.4 | 15.4* | 0.8 | ·
COc1ccc(C=Nc2cccc3c(=O)[nH][nH]c(=O)c23)c2ccccc12 | 0.0 | 30.9* | 0.1 | 5.3 | -2.8
SMILES | BioA inh | GDH-TPI inh | FadD28 FP inh | FBA Mtb inh | Mtb hypoxia rep
CS(=O)(=O)Nc1ccc(C2=NN(C(=O)C3CCCCC3)C(c3cccs3)C2)cc1 (stereo not drawn) | 6.8 | 11.5 | -3.0 | + | -11.3
Cc1ccc(CSC2=Nc3ccccc3C3=NC(=O)CN23)cc1 | · | 6.4 | -1.8 | 6.2 | 12.0
CCOC(=O)CN1C(=O)S/C(=C\c2ccc(-c3ccc(C(=O)O)c(Cl)c3)o2)C1=O | 0.9 | 9.2 | -0.5 | -1.2 | -2.6
Cc1ccc(C=NNC(=S)N2CCOCC2)cc1 | · | · | · | · | 4.9
CC(C)(C)c1ccc(-c2nc(C#N)c(NCc3cccnc3)o2)cc1 | 0.1 | 12.4 | -1.6 | 13.2 | 4.0
CCC(CC)COC(=O)C1=C(C)NC(=O)NC1c1ccc(N(C)C)cc1 (stereo not drawn) | -1.5 | -2.2 | 0.3 | 183.8* | 9.5
Cc1onc(-c2ccccc2Cl)c1C(=O)Nc1cccc2cccnc12 | -0.1 | 5.7 | -7.3 | -1.2 | 11.5
CCCc1cc(=O)oc2cc(C)cc(OCC(=O)NC(Cc3c[nH]c4ccc(O)cc34)C(=O)O)c12 (stereo not drawn) | -2.3 | 0.0 | -0.3 | 19.1 | ·
N#C/C(=C\c1cccc([N+](=O)[O-])c1)C(=O)NCC1CCCO1 (stereo not drawn) | · | -2.2 | 2.3 | 3.2 | 3.9
COc1cc(OC)c(OC)cc1/C=C1\Oc2cc(OCC(=O)N3Cc4ccccc4C[C@H]3C(=O)O)ccc2C1=O | -5.1 | 5.9 | 11.8* | -10.7 | ·

Bioassay records as filed in PubChem.
